We go through 39 compounds from PubChem BioAssay (NCI).

“And” between values parts separate entries of the source, which are not always exact repeats. Identical values can stand only once. This is part of a sample that, as a whole, favours compounds with a hit. Of some 83,000 tested, about 20% had one in any assay.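 Results are percent growth after 48 hours of single-concentration exposure. 100 means growth as in untreated cells, lower positive values show inhibition; negative values down to -100 show cell death.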 The source made the active and inactive calls. How the source made its calls: active means growth percent below 10; inactive means the rest.

This experiment concerns MDA-MB-468 breast. In words: NCI-60 one-dose screen, 48 h (100 = growth as untreated, 0 = no growth, -100 = all killed). As to conditions: 10 µM unless noted.
Consider `O=C(O)c1cn(C2CC2)c2cc(N3CCN(C(=O)Nc4nc(-c5ccc(Br)cc5)cs4)CC3)c(F)cc2c1=O`, for which the growth was 13.7% (inactive).
Consider `CONC1=Nc2cc(NC(N)=NCc3ccccc3)c(N(C)C3CCCCC3)cc2OC1`, for which the growth was -23.4% (active).
In the case of `O=C1c2ccccc2-c2c1c1ccncc1c(=O)n2CCCn1ccnc1` it was 28% (inactive); in that of `O=C1c2cccnc2C(=O)c2c1c(C(=O)NCCn1ccnc1)c1ccccn21`, -6.68% (active).
In the case of `CCOC(=N)CC(=O)Nc1cccc(C)c1Cl` it was 90.8% (inactive); in that of `COc1ccccc1CNCCCN1C(=O)c2ccc3c4c(ccc(c24)C1=O)C(=O)N(CCCNCCNCCCN)C3=O`, -56.2% (active); in that of `N#CC1=C(N)Oc2c(ccc3ccccc23)C1c1ccccc1Cl` (centres undefined), 8.77% (active).
For `Cc1nn(-c2ccccc2)c(Cl)c1C(CC(=O)c1ccc(Cl)cc1)CC(=O)c1ccc(Cl)cc1` the value was 87.7% (inactive).
In the case of `COc1cc2nc(C(=O)N3CCCCC3)cc(Nc3ccccc3)c2cc1OC`, the growth is 131% (inactive).
In the case of `O=C1/C(=C/c2ccc(O)cc2)COc2ccc(O)cc21` it was 100% (inactive).
In the case of `CNc1nc(NC)c2cn[nH]c2n1` it was 94.8% (inactive); in that of `COc1ccccc1CNc1c2ccccc2nc2ccccc12`, 28.3% (inactive).
In the case of `NC(=O)c1cccc([C@@H]2O[C@H](CO)[C@@H](O)[C@H]2O)c1` it was 87.7% (inactive); in that of `CCSc1nc(Nc2ccc(S(=O)(=O)Nc3ccon3)cc2)c(C#N)c(-c2cccc(Br)c2)n1`, 85.1% (inactive).
For `O=C1CSC(c2ccccc2)N1c1ccccc1` (centres undefined), the growth was 90.6% (inactive).
For `C=C1C(=O)O[C@H]2[C@H]1CC/C(COC(=O)CCCCC(=O)OC/C1=C/CC[C@@]3(C)O[C@H]3[C@H]3OC(=O)C(=C)[C@@H]3CC1)=C\CC[C@@]1(C)O[C@@H]21` the value was 45.5% (inactive).
For `COc1cc(Cl)cc(-c2nn(-c3cccc(NC(=O)c4ccc(N5CCOCC5)c(C(F)(F)F)c4)c3)cc2-c2ccncc2)c1` the value was 50.2% (inactive); for `COc1cc(/C=C(/c2ccccc2)[N+](=O)[O-])c(OC)c2c1OCO2`, -81.4% (active); for `O=C(CI)NC(=O)NC(=O)NCc1ccccc1`, 65.5% (inactive).
In the case of `COc1cnc2c(c1)C(=O)c1c-2n(CCCN2CCNCC2)c(=O)c2cc(F)ccc12` it was -27.9% (active).
In the case of `N#Cc1ccc(N2Cc3ccccc3OC3=C2C(=O)c2c(O)ccc(O)c2C3=O)cc1`, the growth is -18.8% (active).
For `CC(=O)c1ccc(C)c(N)c1` the value was 104% (inactive); for `C=C1CCC2C(C)(CO)C(O)CCC2(C)C1C/C=C1/C(=O)OCC1O/C=C/c1ccccc1` (centres undefined), 80.5% (inactive); for `O=C(NO)c1ccc(Cn2c(=O)n(-c3ccccc3)c(=O)c3ccccc32)cc1`, 16.9% (inactive).
In the case of `N#C/C(=C\c1ccccn1)c1nc2cc(Cl)ccc2s1` it was 55.5% (inactive); in that of `O=C/C=C/c1ccc([N+](=O)[O-])cc1`, 108% (inactive).
In the case of `O=C1C[C@@H](c2ccccc2)Oc2c(Cc3ccccc3O)c(O)c(Cc3cc(Cc4cc(Cc5ccccc5O)ccc4O)ccc3O)c(O)c21` it was 101% (inactive); in that of `O=C(/C=C/C12c3ccccc3C(c3ccccc31)C1C(=O)N(c3ccc(Cl)cc3)C(=O)C12)c1ccccn1` (centres undefined), -9.41% (active); in that of `Cc1ccc(-c2nc3nc(-c4ccccc4)nc(N4CCN(S(=O)(=O)c5ccccc5)CC4)c3o2)cc1`, 101% (inactive).
In the case of `Clc1cccc(Nc2ncnc3ccc(-c4cncc(-n5cnnn5)c4)cc23)c1`, the growth is -31.6% (active).
In the case of `Cn1cc(-c2csc(-c3cn(C(=O)OC(C)(C)C)c4ccc(Br)cc34)n2)c2cccnc21`, the growth is 104% (inactive).
For `CS(=O)(=O)OCCN(CCOS(C)(=O)=O)c1ccc(/C=N/Nc2ccc([N+](=O)[O-])cc2[N+](=O)[O-])cc1` the value was 87.9% (inactive); for `COc1cc(C(=O)NNC(=O)c2ccccc2C(=O)O)cc(OC)c1OC`, 48.6% (inactive).
For `O=C(NCc1ccc(Cn2c(=O)sn(-c3ccccc3)c2=O)cc1)OCc1ccc2cccc(O)c2n1` the value was -73.3% (active); for `CC(C)(O)C#CC#CC(C)(C)O`, 97.7% (inactive).
In the case of `CCCCN(CCCC)CCCOC(=O)c1ccc(N)cc1` it was 47.5% (inactive).
In the case of `CCOC(=O)c1c(C)nc2c(c1N)CC(=O)N2Cc1cc(F)cc(Cl)c1`, the growth was 84.9% (inactive).
For `N#C/C(=C\c1ccc(Br)cc1)n1nnc2c(F)cccc21` the value was -10.8% (active); for `CCc1c(CC(=O)O)c2cc(C)ccc2n1Cc1ccc(Cl)cc1`, 95.3% (inactive) and 94.5% (inactive).
